The supplement of paper PMC7366291
Structures can show the parent of a compound that is named as a salt. ± gives the standard deviation of the averaged measurements.

tested on: Danio rerio Tg(wt1b:EGFP) embryo, pronephros; assay: glomerular width (mean of left and right), fold change vs DMSO control; higher = wider glomerulus; conditions: 25 µM; exposure: 24-48 hpf
Outline: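 From 24 to 48 hpf, at 28.5°C, dechorionated Tg(wt1b:EGFP) zebrafish embryos sat in HEPES-buffered E3 with 0.003% PTU carrying 25 μM compound and 0.5% DMSO. Their pronephroi were imaged dorsally in 96-well plates filled with agarose, using 470 nm light and 10 z-slices. A Fiji macro measured distances and angles between 16 reference points that were set manually on maximum projections, and any value more than 2 SD from its feature mean was excluded. Features are expressed as fold change relative to the mean of DMSO-treated embryos imaged on the same day.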

Row | SMILES | glomerular width
1 | CCN(CC)CCNC(=O)COc1ccc(OC)cc1 [Mefexamide hydrochloride] | 0.916 ± 0.021
2 | COc1ccc2c(c1)N(C[C@H](C)CN(C)C)c1ccccc1S2 [Methotrimeprazine maleat salt] | 0.993 ± 0.037
3 | CCN(CC)CCNC(=O)c1cc(Br)c(N)cc1OC [Bromopride] | 1.04 ± 0.015
4 | Cc1cccc(CN2CCN(C(c3ccccc3)c3ccc(Cl)cc3)CC2)c1 (configuration not stated) [Meclozine dihydrochloride] | 0.93 ± 0.015
5 | CCN(CC)CC#CCOC(=O)C(O)(c1ccccc1)C1CCCCC1 (configuration not stated) [Oxybutynin chloride] | 1.04 ± 0.022
6 | CN(C)CCCSC(=N)N [Dimaprit dihydrochloride] | 1.05 ± 0.052
7 | Cc1cc(-n2c(=O)[nH]c(=O)n(C)c2=O)ccc1Oc1ccc(SC(F)(F)F)cc1 [Toltrazuril] | 0.8688 ± 0.0053
8 | CCOC(=O)[N-]c1c[n+](N2CCOCC2)no1 [Molsidomine] | 0.9963 ± 0.0028
9 | O=C1CN(/N=C/c2ccc(-c3ccc([N+](=O)[O-])cc3)o2)C(=O)N1 [Dantrolene sodium salt] | 0.974 ± 0.084
10 | CC[C@H]1OC(=O)C[C@@H](O)[C@H](C)[C@@H](O[C@@H]2O[C@H](C)[C@@H](O[C@H]3C[C@@](C)(O)[C@@H](O)[C@H](C)O3)[C@H](N(C)C)[C@H]2O)[C@@H](CC=O)C[C@@H](C)C(=O)/C=C/C(C)=C/[C@@H]1CO[C@@H]1O[C@H](C)[C@@H](O)[C@@H](OC)[C@H]1OC [Tylosin] | 0.983 ± 0.0057
11 | CN(C)CCOC(c1ccccc1)c1ccccc1.Cn1c(=O)c2[nH]c(Cl)nc2n(C)c1=O [Dimenhydrinate] | 1.05 ± 0.054
12 | O=C(O)Cc1sc(-c2ccccc2)nc1-c1ccc(Cl)cc1 [Fentiazac] | 0.503 ± 0.018
13 | CCCCOc1cc(C(=O)NCCN(CC)CC)c2ccccc2n1 [Dibucaine] | 0.996 ± 0.044
14 | CCCCc1nc(Cl)c(CO)n1Cc1ccc(-c2ccccc2-c2nnn[nH]2)cc1 [Losartan] | 0.9444 ± 0.0062
15 | CCCCNC(=O)NS(=O)(=O)c1ccc(C)cc1 [Tolbutamide] | 1.01 ± 0.014
16 | COC(c1ccccc1)(c1ccccc1)[C@H](Oc1nc(C)cc(C)n1)C(=O)O [Ambrisentan] | 0.873 ± 0.017

Row | SMILES | glomerular width
17 | CCS(=O)(=O)CCn1c([N+](=O)[O-])cnc1C [Tinidazole] | 1.04 ± 0.036
18 | Clc1ccccc1CN1CCc2sccc2C1 [Ticlopidine hydrochloride] | 1.09 ± 0.048
19 | CC(CCc1ccccc1)NCC(O)c1ccc(O)c(C(N)=O)c1 (configuration not stated) [Labetalol hydrochloride] | 1.05 ± 0.075
20 | C[N+](C)(CCOc1ccccc1)Cc1ccccc1.O=C([O-])c1cc2ccccc2cc1O [Bephenium hydroxynaphthoate] | 0.9959 ± 0.0015
21 | O=C(c1ccc(OCCN2CCCCC2)cc1)c1c(-c2ccc(O)cc2)sc2cc(O)ccc12 [Raloxifene hydrochloride] | 0.98 ± 0.059
22 | C[C@]12CCC(=O)C=C1C=C[C@@H]1[C@@H]2CC[C@@]2(C)[C@H]1CC[C@@]21CCC(=O)O1 [Canrenone] | 0.798 ± 0.02
23 | Clc1ccc(COC(Cn2ccnc2)c2ccc(Cl)cc2Cl)c(Cl)c1 (configuration not stated) [Miconazole] | 0.865 ± 0.069
24 | CC[C@H]1OC(=O)[C@H](C)[C@@H](O[C@H]2C[C@@](C)(OC)[C@@H](O)[C@H](C)O2)[C@H](C)[C@@H](O[C@@H]2O[C@H](C)C[C@H](N(C)C)[C@H]2O)[C@](C)(O)C[C@@H](C)CN(C)[C@H](C)[C@@H](O)[C@]1(C)O [Azithromycin] | 0.945 ± 0.022
25 | COc1cc2c(cc1OC)C(=O)C(CC1CCN(Cc3ccccc3)CC1)C2 (configuration not stated) [Donepezil hydrochloride] | 1.13 ± 0.082
26 | CC(=O)CCCCn1c(=O)c2c(ncn2C)n(C)c1=O [Pentoxifylline] | 0.971 ± 0.032
27 | C[C@]12CC[C@H]3C(=CCc4cc(O)ccc43)[C@@H]1CCC2=O [Equilin] | 0.988 ± 0.038
28 | CCn1cc(C(=O)O)c(=O)c2cnc(N3CCCC3)nc21 [Piromidic acid] | 0.909 ± 0.021
29 | Cc1cc(N)c2ccccc2[n+]1CCCCCCCCCC[n+]1c(C)cc(N)c2ccccc21 [Dequalinium dichloride] | 1.02 ± 0.021
30 | Nc1nc(F)nc2c1ncn2[C@@H]1O[C@H](CO)[C@@H](O)[C@@H]1O [Fludarabine] | 0.997 ± 0.061
31 | CC(C)NCC(O)COc1cccc2[nH]ccc12 (configuration not stated) [Pindolol] | 0.901 ± 0.021
32 | CC(=O)N(CC(O)CN(C(C)=O)c1c(I)c(C(=O)NCC(O)CO)c(I)c(C(=O)NCC(O)CO)c1I)c1c(I)c(C(=O)NCC(O)CO)c(I)c(C(=O)NCC(O)CO)c1I (configuration not stated) [Iodixanol] | 1.043 ± 0.0099
